Source: the supplement of paper PMC12636033
± gives the standard deviation of the averaged measurements. In all, about 33,000 sequences were measured (“E-score (rank enrichment, -0.5 to 0.5)”: median about -0.0075, highest 2% from about 0.23 on). The full list was thinned out, with the highest values kept by preference.

Each sequence was assayed on WT Max(13-93) synthetic (M65Nle) (assay: PBM 8-mer E-score (E-score (rank enrichment, -0.5 to 0.5)); higher = stronger preferential binding).
Experimental: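 Protein binding microarray (universal PBM chip covering all 10-mers in fixed probe flanks) with chemically synthesized human Max(13-93) bHLH-LZ analogs (not full-length Max) bearing noncanonical residues (hArg, Tha, Aib, Nle at 65) and aromatic Cys staples. Read-out per 8-mer (and its reverse complement): E-score (rank-based enrichment, -0.5 to 0.5) and Z-score of median probe intensity.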
ACGTGTTA was tested, and the “PBM 8-mer E-score” value was 0.333 ± 0.053.
For GATGACAC, the “PBM 8-mer E-score” value was 0.0335 ± 0.0041.
For ATCTTTCG, the “PBM 8-mer E-score” value was 0.0243 ± 0.034.
In the case of ACCGTTGA, the “PBM 8-mer E-score” value is reported as -0.15 ± 0.014.
CAAAACCA was tested, and the “PBM 8-mer E-score” value was 0.0992 ± 0.086.
With AACGCAGC the “PBM 8-mer E-score” value was -0.1 ± 0.048.
In the case of ATAACATC, the “PBM 8-mer E-score” value is reported as 0.187 ± 0.028.
In the case of ATATGTAA, the “PBM 8-mer E-score” value is reported as 0.239 ± 0.05.
With CATATAAG the “PBM 8-mer E-score” value was 0.21 ± 0.012.
In the case of AGATTACC, the “PBM 8-mer E-score” value is reported as -0.00321 ± 0.065.
With GCTCACGA the “PBM 8-mer E-score” value was 0.0957 ± 0.066.
For AACCCGCT, the “PBM 8-mer E-score” value was 0.00053 ± 0.075.
With TATTAGAA the “PBM 8-mer E-score” value was 0.235 ± 0.07.
In the case of TTAGAGAA, the “PBM 8-mer E-score” value is reported as -0.00786 ± 0.18.
For ATATATTA, the “PBM 8-mer E-score” value was 0.256 ± 0.08.
In the case of AAGCACAA, the “PBM 8-mer E-score” value is reported as 0.0693 ± 0.08.
For CAAAATGC, the “PBM 8-mer E-score” value was 0.0988 ± 0.086.
With ACGCGCCA the “PBM 8-mer E-score” value was 0.0474 ± 0.11.
ATATTAAA was tested, and the “PBM 8-mer E-score” value was 0.24 ± 0.03.
With CCACATCG the “PBM 8-mer E-score” value was -0.114 ± 0.056.
With ACGTGTGA the “PBM 8-mer E-score” value was 0.192 ± 0.054.
ACAAAATC was tested, and the “PBM 8-mer E-score” value was 0.106 ± 0.0076.
TTATATAA was tested, and the “PBM 8-mer E-score” value was 0.256 ± 0.13.
CAGCGAGA was tested, and the “PBM 8-mer E-score” value was -0.174 ± 0.013.
With TGCCCGCA the “PBM 8-mer E-score” value was 0.0712 ± 0.065.
In the case of AATGGCAT, the “PBM 8-mer E-score” value is reported as 0.16 ± 0.14.
In the case of ATAGGTAA, the “PBM 8-mer E-score” value is reported as 0.0523 ± 0.015.
In the case of AACACGCA, the “PBM 8-mer E-score” value is reported as 0.134 ± 0.0072.
With ACATGTGG the “PBM 8-mer E-score” value was 0.36 ± 0.049.
In the case of CCGACCGA, the “PBM 8-mer E-score” value is reported as -0.158 ± 0.039.
CGCCGTTC was tested, and the “PBM 8-mer E-score” value was -0.101 ± 0.024.
For CTTGCTCC, the “PBM 8-mer E-score” value was -0.0612 ± 0.0067.
CCCGGAGC was tested, and the “PBM 8-mer E-score” value was -0.218 ± 0.06.
In the case of GTAACACA, the “PBM 8-mer E-score” value is reported as 0.238 ± 0.024.
With AGGCCAAA the “PBM 8-mer E-score” value was -0.0704 ± 0.025.
AGCAATGC was tested, and the “PBM 8-mer E-score” value was 0.12 ± 0.09.
For CCGTGTCC, the “PBM 8-mer E-score” value was -0.00903 ± 0.072.
With ACGTGGAT the “PBM 8-mer E-score” value was 0.383 ± 0.044.
In the case of CACGTGTC, the “PBM 8-mer E-score” value is reported as 0.4823 ± 0.0015.
For CACATAAA, the “PBM 8-mer E-score” value was 0.106 ± 0.099.
GTTCTCGA was tested, and the “PBM 8-mer E-score” value was 0.0864 ± 0.12.
AAATGTAA was tested, and the “PBM 8-mer E-score” value was 0.0766 ± 0.017.
With ACATATAT the “PBM 8-mer E-score” value was 0.244 ± 0.04.
In the case of TGCATTAA, the “PBM 8-mer E-score” value is reported as 0.26 ± 0.051.
In the case of CGCTGCAA, the “PBM 8-mer E-score” value is reported as -0.0409 ± 0.02.
In the case of GTATGCAC, the “PBM 8-mer E-score” value is reported as 0.1415 ± 0.00096.
In the case of ATCGTCTC, the “PBM 8-mer E-score” value is reported as -0.00218 ± 0.023.
In the case of GATATACA, the “PBM 8-mer E-score” value is reported as 0.08271 ± 0.00014.
ACGCGCGC was tested, and the “PBM 8-mer E-score” value was 0.0593 ± 0.05.
In the case of CTAGCGCC, the “PBM 8-mer E-score” value is reported as -0.283 ± 0.024.
For TGTTATAA, the “PBM 8-mer E-score” value was 0.255 ± 0.026.
In the case of GGTATTTA, the “PBM 8-mer E-score” value is reported as 0.0645 ± 0.18.
In the case of CTGCTAAC, the “PBM 8-mer E-score” value is reported as -0.118 ± 0.073.
With CGAAACGC the “PBM 8-mer E-score” value was -0.14 ± 0.0054.
ACGTCGGA was tested, and the “PBM 8-mer E-score” value was -0.0798 ± 0.0092.
With ATCTTGGA the “PBM 8-mer E-score” value was -0.118 ± 0.068.
In the case of GCATGCGA, the “PBM 8-mer E-score” value is reported as 0.238 ± 0.0068.
In the case of GCTAAAAC, the “PBM 8-mer E-score” value is reported as -0.101 ± 0.028.
For ATTTAAAC, the “PBM 8-mer E-score” value was 0.263 ± 0.046.
In the case of CGCCCGTC, the “PBM 8-mer E-score” value is reported as -0.106 ± 0.034.
CAGGAATC was tested, and the “PBM 8-mer E-score” value was -0.216 ± 0.02.
With ACGTGCAA the “PBM 8-mer E-score” value was 0.3 ± 0.035.
With ATCCCTCC the “PBM 8-mer E-score” value was 0.0287 ± 0.088.
In the case of ATGCGATG, the “PBM 8-mer E-score” value is reported as 0.054 ± 0.083.
With AACCAGCA the “PBM 8-mer E-score” value was -0.0798 ± 0.12.
For AAAGCATG, the “PBM 8-mer E-score” value was 0.303 ± 0.017.
For CCTTCTTA, the “PBM 8-mer E-score” value was 0.0525 ± 0.12.
With CTAGACGC the “PBM 8-mer E-score” value was -0.0678 ± 0.01.
For ATGAACCA, the “PBM 8-mer E-score” value was 0.145 ± 0.06.
With ATATTCTC the “PBM 8-mer E-score” value was 0.189 ± 0.055.
In the case of ACATGCTA, the “PBM 8-mer E-score” value is reported as 0.174 ± 0.035.
For GTGTCCTA, the “PBM 8-mer E-score” value was -0.012 ± 0.016.
For GATAATAA, the “PBM 8-mer E-score” value was 0.137 ± 0.092.
With GCACGGAA the “PBM 8-mer E-score” value was -0.00447 ± 0.026.
With GACAACGC the “PBM 8-mer E-score” value was 0.1 ± 0.061.
ACGTGGAC was tested, and the “PBM 8-mer E-score” value was 0.331 ± 0.0084.
In the case of ACTTGATC, the “PBM 8-mer E-score” value is reported as -0.0132 ± 0.16.
With ATCAACAG the “PBM 8-mer E-score” value was 0.106 ± 0.018.
ATGATGAG was tested, and the “PBM 8-mer E-score” value was 0.0781 ± 0.012.
In the case of CAATAACA, the “PBM 8-mer E-score” value is reported as 0.193 ± 0.046.
For AGACGTGA, the “PBM 8-mer E-score” value was 0.103 ± 0.038.
With TAAGCTTA the “PBM 8-mer E-score” value was 0.152 ± 0.0028.
For ACATACAT, the “PBM 8-mer E-score” value was 0.26 ± 0.042.
For CAAATAGC, the “PBM 8-mer E-score” value was 0.0495 ± 0.0037.
CGGAACAG was tested, and the “PBM 8-mer E-score” value was -0.184 ± 0.097.
For ATCACACA, the “PBM 8-mer E-score” value was 0.266 ± 0.071.
